M1 agonist: M1 muscarinic receptor agonism | B-score at 10 µM | 3% of 64,000 active | CHO-M1 cells, Fluo-4 calcium fluorescence, agonist mode; hits give high values;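 active = fluorescence rise, raw or as B-score row- and column-corrected plate score, outside the 99.7% band of its plate's samples, either direction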
mHtt clearance: mutant huntingtin protein clearance. 0.42% of 47,000 active. AID 853. inhibition, % at 1.5 µM. HeLa Exon1htt(103Q)mCFP, aggregate imaging; zero = plate's median compound well;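 active = inhibition of aggregate fluorescence above about 70%, also judged a hit by eye on the cell image, limit read from the data, passing the limit was not always enough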;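 note: cells exposed to compound for three days before fixation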
D1 mod: allosterically modulates the human D1 dopamine receptor; HEK293 D1, CRE-luciferase, dopamine EC30 potentiation; actives deviate in either direction; AID 641; B-score at 10 µM; 5.9% of 58,000 active; P21728;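 active = luminescence count or its row- and column-corrected plate score outside the 99.7% band of the plate's sample wells, on either side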
Target sequence (P21728 whole entry, looked up): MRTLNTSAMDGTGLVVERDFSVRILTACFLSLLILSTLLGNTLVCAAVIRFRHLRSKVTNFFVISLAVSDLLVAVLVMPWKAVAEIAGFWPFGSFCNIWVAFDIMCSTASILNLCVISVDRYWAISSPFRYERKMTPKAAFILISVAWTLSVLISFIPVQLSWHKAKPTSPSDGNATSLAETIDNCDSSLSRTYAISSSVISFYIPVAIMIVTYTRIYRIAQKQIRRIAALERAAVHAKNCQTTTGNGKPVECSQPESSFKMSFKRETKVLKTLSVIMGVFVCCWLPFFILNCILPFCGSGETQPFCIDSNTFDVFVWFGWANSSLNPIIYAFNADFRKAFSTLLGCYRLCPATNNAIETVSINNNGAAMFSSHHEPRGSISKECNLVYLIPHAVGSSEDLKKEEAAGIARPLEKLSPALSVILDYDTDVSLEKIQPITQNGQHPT
M1 antagonist: M1 muscarinic receptor (rat) antagonism | CHO-M1 cells, Fluo-4 calcium, ACh EC80 antagonist mode; hits give low values | B-score at 10 µM | 3.4% of 64,000 active | AID 628;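 active = calcium fluorescence response, raw or row-and-column corrected B-score, differing from the plate sample mean either way at a set confidence level, mostly lower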
M1 antag confirm: confirmation of rat M1 muscarinic receptor antagonists; 43% of 1,700 active; shares compounds with M1 antagonist; CHO-M1 cells, Fluo-4 calcium, ACh EC80 antagonism; hits give low values; calcium response (max-min fluorescence) at 10 µM;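 active = calcium response below the same-plate mean of wells given acetylcholine alone at its 80%-effect dose, minus 3 SD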;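 note: raw fluorescence intensity difference in arbitrary instrument units and not normalized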
mGluR4 antag: mGluR4 (human) activity, M1 antagonist secondary assay. fluorescence response (max-min) at 10 µM. 0.9% of 1,700 active. shares compounds with M1 antagonist. CHO-mGluR4 calcium flux, Fluo-4 fluorescence, glutamate EC80; hits give low values;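 active = fluorescence response below the plate's average for near-maximal glutamate wells, less 3 SD of those wells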;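 note: raw unnormalized fluorescence span taken in the window right after glutamate addition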
* hit, by the source's call. This is a sample that favours compounds with a hit; in the whole collection about 9.1% have one here.

`Oc1ccc(Nc2nc(NCC3CCCO3)c3ccccc3n2)cc1` (configuration not stated) gave M1 agonist 0.6, mHtt clearance 10, D1 mod -2.9*, M1 antagonist -5.7*, M1 antag confirm 483* and mGluR4 antag 237.
O=C(NCCCN1CCc2ccccc2C1)C1CCN(c2nnc(-n3cccc3)s2)CC1 was read as M1 agonist -0.096, M1 antagonist -2.9*, M1 antag confirm 337* and mGluR4 antag 209.
Screening Cc1ccc(N(CC(=O)Nc2cccc(C)c2)S(=O)(=O)c2cccc3nonc23)cc1 returned M1 agonist -0.8, mHtt clearance 29, D1 mod 2.3 and M1 antagonist 0.47.
`C=CCc1ccc(OCC(O)CN2CCCCC2C)c(OC)c1` (configuration not stated) gave M1 agonist 0.046, mHtt clearance 22, M1 antagonist -2.5*, M1 antag confirm 574 and mGluR4 antag 238.
CC(C)c1nc(SCC(=O)NCc2ccc3c(c2)OCO3)c2c(=O)n(C)c(=O)n(C)c2n1 was read as M1 agonist -0.43, D1 mod -0.73 and M1 antagonist 0.061.
`O=C(Oc1ccc(OC(=O)N2CCCCC2)cc1)c1ccccc1` gave M1 agonist -0.083, mHtt clearance 27, D1 mod -0.46, M1 antagonist -2.9*, M1 antag confirm 237* and mGluR4 antag 293.
Screening CN1CCN(C2=C(Cl)C(=O)N(CCc3ccccc3)C2=O)CC1 returned M1 agonist -1.3, mHtt clearance -123, M1 antagonist -5.7*, M1 antag confirm 376* and mGluR4 antag 244.
For CCCc1nc(SCC(=O)c2ccc(OC)cc2)c2c(=O)n(C)c(=O)n(C)c2n1 the results were M1 agonist 1.3, D1 mod 0.28 and M1 antagonist 0.88.
`COC(=O)c1ccccc1NC(=O)CSc1nc2c(c(=O)n(C)c(=O)n2C)n1C` gave M1 agonist -0.21, mHtt clearance -73, D1 mod 0.57 and M1 antagonist 1.2.
`OC(COc1ccc(C2C=CCC2)cc1)CN1CCCCC1` (configuration not stated) gave M1 agonist -1.1, D1 mod -0.78, M1 antagonist -4.1*, M1 antag confirm 422* and mGluR4 antag 246.
Screening COC(=O)C(CC(=O)c1ccc(Br)cc1)n1ccnc1 (configuration not stated) returned D1 mod -0.44.
Screening Cn1c(=O)c2cc(S(=O)(=O)NC(C(=O)N3CCCCCC3)c3ccccc3)ccc2n(C)c1=O (configuration not stated) returned M1 agonist 0.65, mHtt clearance -31, D1 mod -0.5 and M1 antagonist 0.67.
`O=C(OCC1CCCN2CCCCC12)c1ccc2c(c1)OCO2` (configuration not stated) gave M1 agonist 0.51, D1 mod -0.27, M1 antagonist -4.8*, M1 antag confirm 448 and mGluR4 antag 196.
`CCN(CC)c1ccc(/C=C(/C#N)c2nc3ccccc3[nH]2)c(OC(C)C)c1` gave mHtt clearance 46.
`CCc1cc2c(=O)c(-c3nc4ccccc4[nH]3)coc2c(CN2CCCC(C)C2)c1O` (configuration not stated) gave M1 agonist 0.027, D1 mod -0.92 and M1 antagonist -0.59.
Screening Cc1ccc(C)c(-c2nc3ccc(N)cc3[nH]2)c1 returned M1 agonist -0.7, mHtt clearance -6, D1 mod -0.75 and M1 antagonist 0.73.
`CC(=O)c1ccc(C(C)(C)c2ccc(C(C)=O)s2)s1` gave M1 agonist -0.01, D1 mod -0.2, M1 antagonist -2.6*, M1 antag confirm 518* and mGluR4 antag 263.
CCOC(=O)N1CCN(C(=O)CN(c2cccc(C(F)(F)F)c2)S(=O)(=O)c2ccccc2)CC1 was read as M1 agonist 0.38, mHtt clearance 17 and M1 antagonist 0.71.
For CC1CCCN(CCCNC(=O)c2coc3nc4ccccc4nc23)C1 (configuration not stated) the results were M1 agonist -0.55, mHtt clearance 26, D1 mod 0.94, M1 antagonist -1.8*, M1 antag confirm 365* and mGluR4 antag 191.
For O=C(c1ccccc1)c1ccc(OCC(O)CN2CCCCC2)cc1 (configuration not stated) the results were M1 agonist 0.044, mHtt clearance -73, D1 mod -0.22, M1 antagonist -2.2*, M1 antag confirm 381* and mGluR4 antag 264.
COc1ccc(OC)c(NC(=O)CSc2ncnc3c2cnn3-c2ccccc2Cl)c1 was read as mHtt clearance -53.
`COc1ccc(NC(=O)CC2C(=O)N(c3cccc(OC)c3)C(=O)N2CCC(C)C)cc1` (configuration not stated) gave mHtt clearance -23.
For O=C(c1cccs1)N1CCN(C2CCN(Cc3ccccc3)CC2)CC1 the results were M1 agonist -1.5, D1 mod 0.14, M1 antagonist -4.8*, M1 antag confirm 443* and mGluR4 antag 276.
`CCSc1ccccc1C(=O)Nc1cc(C)on1` gave M1 agonist -0.61, D1 mod -0.91, M1 antagonist -3.8*, M1 antag confirm 537 and mGluR4 antag 193.
Screening COc1cc2nc(NC(=O)c3ccccc3)[nH]c(=O)c2cc1OC returned M1 agonist 0.67, mHtt clearance -11 and M1 antagonist -0.49.
For COc1ccc(Cl)cc1C(=O)NCC(c1ccco1)N1CCCC1 (configuration not stated) the results were M1 agonist -0.15, mHtt clearance 0, D1 mod -0.55, M1 antagonist -4.6*, M1 antag confirm 390* and mGluR4 antag 236.
CCOc1ccccc1NC(=O)Cn1nnc(C(=O)NCc2ccco2)c1N was read as M1 agonist -1.5, D1 mod 0.0041 and M1 antagonist 0.37.
Screening CCOC(=O)c1ccc2ncc(C(=O)OCC)c(NCCCN3CCOCC3)c2c1 returned M1 agonist 0.27, mHtt clearance -21, D1 mod 0.72, M1 antagonist -4.6*, M1 antag confirm 405* and mGluR4 antag 242.
O=C(c1cccs1)N1CCN(C2CCCCC2)CC1 was read as M1 agonist -0.6, mHtt clearance 26, D1 mod -0.77 and M1 antagonist 0.32.
Screening CC12CN3CC(C)(CN(C1)C3c1ccc(Br)cc1)C2 (configuration not stated) returned M1 agonist -0.34, mHtt clearance 18, D1 mod -0.5, M1 antagonist -3.7*, M1 antag confirm 387* and mGluR4 antag 251.
CC(NC(=O)c1ccc(N(C)C)cc1)C(c1cccs1)N1CCN(C)CC1 (configuration not stated) was read as M1 agonist 0.19, D1 mod -0.48, M1 antagonist -3.9*, M1 antag confirm 632 and mGluR4 antag 183.
O=C(COc1c(F)c(F)cc(F)c1F)NC(=O)NC1CCCC1 was read as M1 agonist 0.039, mHtt clearance 3, D1 mod 0.78, M1 antagonist -12*, M1 antag confirm 223* and mGluR4 antag 233.
For CN1CCN(CCCNC(=O)Nc2cccc3ccccc23)CC1 the results were M1 agonist 1.8, mHtt clearance 9, D1 mod -0.49 and M1 antagonist 0.37.
`CCOc1cc(Br)c(C(=O)O)cc1OC` gave mHtt clearance -22.
Screening CCC(Sc1nc2n[nH]c(C)c2c(=N)n1-c1ccc(C)c(Cl)c1)C(=O)N1CCOCC1 (configuration not stated) returned M1 agonist 0.65, D1 mod 0.73 and M1 antagonist -0.17.

Screening results (PubChem BioAssay)
